ANO1 activ – mouse TMEM16A channel activation, primary screen | Q8BHY3 | HEK293 TMEM16A/YFP-H148Q/I152L, iodide quench fluorescence; active compounds read low | B-score at 10 µM | 0.3% of 340,000 active | AID 623877;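 active = fluorescence-ratio B-score plate-corrected deviation score at least 3 library SD below zero, with starting fluorescence score within 5 deviations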;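 note: channel opened by trigger with iodide after compound preincubation; score built on the fluorescence ratio of max minus min over baseline; more negative score means more quench and so TMEM16A activation or potentiation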
Target sequence (Q8BHY3 whole entry, looked up): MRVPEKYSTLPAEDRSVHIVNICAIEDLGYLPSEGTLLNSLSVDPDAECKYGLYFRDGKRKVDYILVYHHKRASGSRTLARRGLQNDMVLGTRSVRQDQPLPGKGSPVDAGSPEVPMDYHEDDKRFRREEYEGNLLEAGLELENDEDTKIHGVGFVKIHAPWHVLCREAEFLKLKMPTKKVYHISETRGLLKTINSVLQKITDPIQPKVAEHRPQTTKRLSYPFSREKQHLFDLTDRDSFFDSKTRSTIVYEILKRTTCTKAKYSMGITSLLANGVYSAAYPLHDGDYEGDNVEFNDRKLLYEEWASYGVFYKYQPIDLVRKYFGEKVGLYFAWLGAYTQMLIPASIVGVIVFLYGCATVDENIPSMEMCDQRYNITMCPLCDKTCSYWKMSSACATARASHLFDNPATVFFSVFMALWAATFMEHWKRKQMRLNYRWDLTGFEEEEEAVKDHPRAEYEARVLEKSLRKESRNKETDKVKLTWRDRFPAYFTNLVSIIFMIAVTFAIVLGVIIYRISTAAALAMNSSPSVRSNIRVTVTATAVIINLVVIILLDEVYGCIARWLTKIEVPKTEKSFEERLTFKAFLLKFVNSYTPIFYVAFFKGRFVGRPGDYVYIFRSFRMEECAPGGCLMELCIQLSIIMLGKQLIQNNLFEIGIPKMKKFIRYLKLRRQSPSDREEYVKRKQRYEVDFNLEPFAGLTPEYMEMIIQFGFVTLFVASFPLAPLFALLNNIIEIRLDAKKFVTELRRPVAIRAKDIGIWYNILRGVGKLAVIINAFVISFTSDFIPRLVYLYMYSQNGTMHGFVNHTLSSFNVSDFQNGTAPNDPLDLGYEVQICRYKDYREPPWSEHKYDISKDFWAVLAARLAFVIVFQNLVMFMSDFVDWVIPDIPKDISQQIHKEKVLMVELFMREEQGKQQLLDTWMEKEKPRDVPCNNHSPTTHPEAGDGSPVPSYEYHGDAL
CRFBP-R2 agonist – CRF-BP/CRF-R2 complex agonism. HEK293 CRF-R2/CRF-BP, calcium dye fluorescence (FLIPR); percent of saturating CRF peptide response. activation, % at 13.2 µM. 0.46% of 350,000 active. AID 588473;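 active = activation of at least 50%, plus an integration ratio under a set limit after plate pattern correction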;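 note: plate controls were neutral control wells without compound for no effect and CRF at EC100 for full effect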
CRFR2-BP antag – blocks CRF-induced signaling of the CRF-BP/CRF-R2 complex; HEK293 CRF-R2/CRF-BP, CRF-induced calcium fluorescence; inhibition, % at 11.8 µM; 0.59% of 350,000 active;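 active = inhibition of the ligand-induced calcium signal above about 50% at the single tested concentration, limit read from the data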
cardiac RTF act – cardiac RTF calcium sensitization; P19429+P45379; IANBD-labeled TnC RTF fluorescence at EC20 calcium; 0% EC20 calcium, 100% full calcium; activation, % at 7.2 µM; 0.24% of 340,000 active;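 active = activation above the mean over all tested compounds plus 3 SD, cut at about 30% in these data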;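 note: rise in fluorescence read as greater calcium sensitivity of cardiac thin filaments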
Cardiac RTF inh – cardiac RTF calcium desensitization | inhibition, % at 7.15 µM | P19429+P45379 | 0.12% of 340,000 active | AID 493244 | IANBD-labeled cardiac RTF, Ca2+ fluorescence;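 active = inhibition above the mean inhibition of all tested compounds plus 3 SD, cut at about 17% in these data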;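 note: assay run at fixed EC70 calcium of 1.6 mM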
ANO1 block – inhibitors of mouse TMEM16A calcium-activated chloride channel. Q8BHY3. HEK293 TMEM16A/YFP iodide influx fluorescence, ionomycin. normalized B-score (activity score, 25-100; higher = stronger inhibition) at 10 µM. 1.2% of 310,000 active. AID 588511;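 active = ratio plate-corrected score three or more library SD toward inhibition, starting fluorescence score within five deviations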;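 note: score derived from kinetic fluorescence span divided by baseline fluorescence per well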
TMEM16A reconf – reconfirmed blocker of mouse TMEM16A calcium-activated chloride channel; shares compounds with ANO1 block; HEK293 TMEM16A/YFP-H148Q, iodide quench fluorescence; ionomycin added to raise cell calcium; inhibition, % at 10 µM; 39% of 2,300 active; AID 652189;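 active = mean duplicate percent inhibition, scaled so buffer wells are 0 and the reference blocker 100, over three buffer SD above buffer mean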
TMEM16A Ca cntr – counter-screen for TMEM16A inhibitors: effect on calcium mobilization | shares compounds with ANO1 block | TMEM16A/YFP HEK293, Fluo4 calcium mobilization | calcium response (% of ionomycin), % at 10 µM | 2% of 2,300 active | AID 652231;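 active = duplicate-averaged calcium signal over 20% of the ionomycin maximum, relative to buffer baseline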;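 note: each well's signal is peak minus trough fluorescence divided by its pre-addition baseline; 0% = buffer wells and 100% = ionomycin wells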
YFP-HEK293 quench – parental YFP-HEK293 iodide quench counter-screen activity. shares compounds with ANO1 block. ionomycin. YFP ratio F(max-min)/F0 at 10 µM. 2,300 tested, under 10 active. AID 652233;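 active = yellow fluorescent protein signal ratio exceeding the buffer control mean by over 5 SD of those controls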;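 note: ratio is mean of duplicate wells from kinetic YFP trace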
ClC-1 inh – selectivity of TMEM16A inhibitors: inhibition of rat ClC-1 chloride channel; CHO ClC-1-YFP, iodide influx fluorescence quench; iodide control reads 0, buffer control 100; ratio percent, % at 10 µM; 2,300 tested, under 10 active; shares compounds with ANO1 block; AID 652236;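 active = duplicate-mean ratio percent above the mean of iodide-only control wells, which defines zero, plus 5 of their SD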;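 note: higher percent means stronger block of ClC-1 iodide influx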
Numbers without * were called inactive; i = inactive; x = not tested or not shown. In the library only some 2.4% were active in any assay of this set; here they are far more common.

SMILES	ANO1 activ	CRFBP-R2 agonist	CRFR2-BP antag	cardiac RTF act	Cardiac RTF inh	ANO1 block	TMEM16A reconf	TMEM16A Ca cntr	YFP-HEK293 quench	ClC-1 inh
Nc1ccccc1C(=O)NNC1=C(C(=O)C(F)(F)F)CCC1	i	7	17	3	0	i	x	x	x	x
O=C(NCc1ccccc1)c1ccc2c(=O)[nH]c3c(C(=O)NCC4CCCO4)sc(=S)n3c2c1 (configuration not stated)	i	-4	27	0	5	i	x	x	x	x
Cc1cc(C(=O)COc2ccccc2C(N)=O)c(C)n1CC1CCCO1 (configuration not stated)	i	2	4	-5	-3	100*	20%*	i	-0.81	-33
CCN(CCNCC(O)COc1ccccc1C(C)C)c1cccc(C)c1 (configuration not stated)	i	-1	-18	-3	-4	i	34%*	i	-1	-16
COc1ccc(C(=O)NCCS(=O)(=O)N2CCOCC2)cc1	i	1	4	-4	-15	i	x	x	x	x
Cc1cc(OCC(=O)NCCCn2ccnc2)c2c(C)c(C)c(=O)oc2c1	i	3	-1	3	-3	i	x	x	x	x
c1ccc2c(c1)OCC(CNc1ncnc3sccc13)O2 (configuration not stated)	i	-3	-14	-6	-7	25*	i	i	-1.3	-24
O=C(Nc1cccc(Cl)c1)c1cccnn1	i	0	5	-4	2	i	x	x	x	x
CCC(C(=O)Nc1ccc(C)cc1)c1ccccc1 (configuration not stated)	i	7	-10	-6	0	i	x	x	x	x
N#C/C(=N/Nc1ccc([N+](=O)[O-])cc1)C(=N)N1CCCCC1	i	0	25	-2	3	x	x	x	x	x
CC1CCN(Cc2nnnn2CCCC(=O)N(C)C(C)c2ccccn2)CC1 (configuration not stated)	i	1	0	-3	-12	i	x	x	x	x
Cc1ccc(N2CC(C(=O)OCC(=O)NNC(=O)c3ccccc3)CC2=O)cc1 (configuration not stated)	i	-2	4	0	-8	i	x	x	x	x
Clc1ccc(CSCCc2ccncc2)cc1	i	0	14	-1	-1	i	x	x	x	x
Cc1cc(C)c(S(=O)(=O)c2ccccc2C)c(N(C)C)n1	i	-2	11	-2	-2	i	x	x	x	x
O=c1oc2ccccc2cc1-c1nc2c(s1)CCCC2	i	-5	10	2	-2	25*	i	i	-1.3	-8
Cc1ccc(C)c2[nH]c(=O)c(CN(Cc3ccco3)C(=S)NCC3CCCO3)cc12 (configuration not stated)	i	0	-15	0	1	i	x	x	x	x
Cc1ccc(Cl)cc1NC(=O)CC(O)(C(F)(F)F)C(F)(F)F	i	28	39	2	2	100*	42%*	i	-0.95	-18
CCCCNc1cc(C)nc(NCc2ccccc2)n1	i	-2	-34	-4	1	25*	34%*	22%*	-1.2	-24
CCc1c(O)nc(SCC(=O)Nc2ccc(Cl)cc2)n(-c2ccccc2)c1=O	x	-2	-5	x	x	x	x	x	x	x
COc1ccccc1OCc1nnc(SCC(=O)Nc2nnc(C3CC3)s2)n1C	i	-2	2	-2	-2	i	x	x	x	x
CC(=O)c1c(C)[nH]c(C(=O)Nc2ccc3c(c2)OCCO3)c1C	i	2	6	2	-4	i	x	x	x	x

High-throughput results (PubChem BioAssay)
